Consider 93 compounds from PubChem BioAssay AID463173 (ICCB-Longwood Screening Facility, Harvard Medical School, 2010).

The whole screen tested about 52,000 compounds, of which about 4,300 (8.3%) were called active. The list comes from a sample in which actives are over-represented; it also holds similar structures and randomly drawn compounds. Unmarked numbers belong to inactive results. No stated cut-off is given here; in the data, active means survival mostly below about 52% (no sharp cut-off); inactive means mostly above about 56%.

The assay relates to DeltatarO mutant. In words: S. aureus survival, RN4220 and DeltatarO strains – OD600, teichoic acid synthesis inhibitors, primary screen (AID 463173). The conditions noted are these: S. aureus RN4220 wild type/DeltatarO growth, OD600, 18 h, active compounds read low, screened at 18.75 µg/mL (by protocol).
For the compound `Cc1ccc(F)cc1NC(=O)CSc1nc(-c2cccs2)cc(C(F)(F)F)n1`, the survival is 68%. As for `Cc1ccccc1C(=O)Nc1ccc2nc(SCC(=O)N3CCc4ccccc43)sc2c1`, the figure is 106%. As for `CCN(c1ccccc1)S(=O)(=O)c1ccc(F)c(C(=O)Nc2ccc(C)cc2)c1`, the figure is 100%.

In the case of `Cc1cccc(-n2c(SCc3nc(-c4ccccc4C)no3)nnc2-c2ccccc2)c1`, the survival was 74%. With `Cc1cc(C)c2c(CC(=O)Nc3cc(C(F)(F)F)ccc3Cl)coc2c1`, the survival was 66%.

`Cc1ccc2nc(-c3ccc(Cl)c(NC(=O)c4cccc([N+](=O)[O-])c4C)c3)oc2c1`: the survival is 126%. As for `COc1ccc(C(=O)Nc2nc3n(n2)C(c2ccc(F)cc2)C=C(c2ccc(Cl)cc2)N3)cc1` (stereo not drawn), the figure is 54%; as for `O=C(Nc1ccc(-c2cc(C(F)(F)F)nn2-c2ccccc2)cc1)c1cccc(F)c1`, 26% (active). On to `COc1cccc(CNC(=O)CCS(=O)(=O)c2ccc3c(c2)CC(C)N3C(=O)C2CC2)c1` (stereo not drawn), for which the survival was 20% (active).

Turning to `CCC(C)(C)n1nnnc1C(C(C)C)N(Cc1cccnc1)Cc1ccco1` (stereo not drawn), the survival is 78%.

With `O=C(CN1C(=O)c2cccc3cccc1c23)N1CCCC1`, the survival was 85%. In the case of `COc1cccc(-n2c(-c3ccccc3F)nc3c(cnn3-c3ccc(C)cc3)c2=O)c1`, the survival is 75%.

As for `Cc1cccc(N2C(=O)C(CC(=O)Nc3cccc(F)c3)N(Cc3cccs3)C2=O)c1` (stereo not drawn), the survival is 8% (active). `Cc1ccc2nc(-c3ccsc3)c(Nc3ccc(Cl)cc3)n2c1`: the survival is 73%. Consider `CCCCN1CC(c2nc3ccccc3n2CCCCOc2ccccc2C)CC1=O` (stereo not drawn), for which the survival is 34% (active). As for `COCCN1C(=O)c2[nH]nc(-c3cc(C)ccc3O)c2C1c1ccc(C(C)C)cc1` (stereo not drawn), the figure is 1% (active); as for `COc1ccc(CNC(=O)CCCCCn2c(=O)[nH]c3ccccc3c2=O)cc1`, 86%.

As for `CCN(c1ccc(OC)cc1)S(=O)(=O)c1nnc(NC(=O)c2ccccc2C)s1`, the survival was 37% (active). With `Cc1ccc(-c2nc3cc(NC(=O)c4cc5ccccc5o4)ccc3o2)cc1` the figure was 72%; with `Cc1ccc(CN(C(=O)COc2ccc([N+](=O)[O-])cc2)c2ccccn2)cc1`, 49%; with `Cc1ccc(S(=O)(=O)c2nc(-c3ccco3)oc2SC(C)c2ccccc2)cc1` (stereo not drawn), 45% (active). For `CCOC(=O)c1c(C)oc2ccc(N(C(=O)c3ccncc3)S(=O)(=O)c3ccc(F)cc3C)cc12`, the survival was 79%.

Take `Cc1nn2c(C)c(C(=O)NCCc3ccccc3)cnc2c1-c1ccccc1`: the survival was 81%. Turning to `COc1ccc(NC(=O)CC2C(=O)N(c3ccc(OC)cc3)C(=O)N2Cc2ccc(OC)c(OC)c2)cc1` (stereo not drawn), the survival is 131%.

In the case of `COc1cc2c(C(=O)N3CCN(c4cc(Cl)ccc4C)CC3)cn(CC(C)C)c(=O)c2cc1OC`, the survival was 40% (active). Take `O=C(NCc1ccccc1)c1ccc2c(c1)N(Cc1ccccc1F)C(=O)c1ccccc1S2=O` (stereo not drawn): the survival is 92%. For `CCOc1ccc(CCNC(=O)c2cn(C)c3ccc(S(=O)(=O)N4CCCCCC4)cc3c2=O)cc1OCC`, the survival is 61%. With `Cc1ccc(S(=O)(=O)c2nc(-c3cccs3)oc2N2CCC(C)CC2)cc1` the figure was 8% (active); with `COc1cccc(Nc2ccc3cc(S(=O)(=O)N4CCC(C)CC4)ccc3n2)c1`, 88%; with `O=C1CN(C(=O)COc2ccc(Cl)cc2)C(c2ccc(F)cc2)c2cc(Cl)ccc2N1` (stereo not drawn), 45%. With `O=C(NCc1ccccc1)c1ccccc1C(=O)c1ncc[nH]1`, the survival is 91%. Turning to `COc1ccc(C)cc1NC(=O)c1ccc2c(=O)n3c(nc2c1)CCCCC3`, the survival was 65%. Consider `Cc1ccc2cc(CN(Cc3ccccc3)C(=O)C3CC3)c3nnnn3c2c1`, for which the survival was 100%. With `COc1ccc2c(c1)c(=O)c(C(=O)c1ccc(F)cc1)cn2CC(=O)Nc1ccc2c(c1)OCCO2` the figure was 65%; with `COc1cccc(Cn2nnc(C(=O)NCc3ccc(Cl)cc3Cl)c2N)c1`, 71%; with `Cc1ccc(-n2ncc(C(=O)NCc3cccs3)c2C2CCN(C(=O)OC(C)(C)C)CC2)cc1C`, 91%. In the case of `CCOC(=O)c1ccc(N2CCN(c3ccc(F)cc3)CC2)c(NC(=O)Nc2cccc(OC)c2)c1`, the survival was 70%.

Take `COc1cccc(/C=C/c2nc(C#N)c(NC3CCCCC3)o2)c1`: the survival was 69%.

Take `CCOC(=O)c1ccccc1NC(=O)CCOc1ccccc1`: the survival was 22% (active).

As for `CCCCCNC(=O)C1CCC(Cn2c(=O)c3sccc3n(CC)c2=O)CC1` (stereo not drawn), the survival was 49%. As for `Cc1ccc2c(c1)C(c1ccc(F)cc1)N(C(=O)c1ccc(S(=O)(=O)N3CCCCC3)cc1)CC(=O)N2` (stereo not drawn), the figure is 178%; as for `CCc1ccc2oc(-c3ccc(NC(=O)c4cc(OC)c(OC)c(OC)c4)cc3)nc2c1`, 57%; as for `Cc1ccc(C)c(N2CCN(S(=O)(=O)c3ccc4[nH]c5c(c4c3)CCCC5)CC2)c1`, -2% (active). With `CCOc1ccc(NC(=O)CCC(=O)N2CCSc3ccccc32)cc1` the figure was 75%; with `CCOc1ccc(CCNC(=O)c2ccc(CSCc3ccccc3C)o2)cc1OCC`, 112%; with `CCC(CC)C(=O)Nc1nnc(S(=O)(=O)N2CCc3ccccc32)s1`, 73%.

Consider `CC(=O)NC(Cc1cccc(C)c1)C(=O)NC1CCN(c2nc(C)cc(C)c2C#N)CC1` (stereo not drawn), for which the survival was 97%.

As for `Cc1[nH]n(-c2ccccc2)c(=O)c1C(c1cc(Cl)ccc1O)c1c(C)[nH]n(-c2ccccc2)c1=O`, the survival is 49%. For the compound `CC(C)C1C(=O)Nc2ccc(S(=O)(=O)NCc3ccc(Cl)cc3)cc21` (stereo not drawn), the survival is 52% (active). Turning to `CCn1c(C(=O)Nc2ccc(C)cc2C)cc2sc(Cl)cc21`, the survival was 58%.

For `CCN(CC)C(=O)Cn1cc(C(=O)C(C)C)c2ccccc21`, the survival is 87%. Turning to `COc1cc(OC)cc(-c2nc(-c3cccc(C)c3)no2)c1`, the survival was -3% (active). As for `Cc1ccc(S(=O)(=O)c2nc(-c3cccc(C)c3)oc2N2CCN(c3ccccc3)CC2)cc1`, the figure is 114%; as for `COc1ccccc1C(=O)Nc1c(C(=O)N(C)c2ccccc2)sc2nc(C)cc(C)c12`, 58%. As for `CCOC(=O)c1c(Nc2cc(C)cc(C)c2)nnc(-c2ccccc2)c1-c1ccccc1`, the figure is 32% (active). Consider `Oc1ccc(NCc2ccc(OCc3ccccc3)cc2)cc1`, for which the survival is 72%. For the compound `CCC(Oc1ccccc1-c1nnc(-c2ccccc2)o1)C(=O)Nc1ccc(C(C)=O)cc1` (stereo not drawn), the survival is 112%. Regarding `COc1ccc(NC(=O)c2sc3nc(C)c(C(=O)Nc4ccc(C)cc4C)c(-c4sccc4C)c3c2N)cc1`, the survival was 91%. For the compound `COC(=O)c1cc(NC(=O)c2ccc(-c3ccc(Cl)cc3Cl)o2)cc(C(=O)OC)c1`, the survival was 53%.

On to `Cc1ccccc1C(=O)Nc1cccc(OCc2cc(=O)n3cccc(C)c3n2)c1`, for which the survival is 77%. As for `COc1cccc(CNC(=O)CSc2ncc3c(n2)-c2cc(Cl)ccc2N(C)S3(=O)=O)c1`, the figure is 92%; as for `CCN(C(=O)Cn1c(=O)n(-c2ccccc2)c(=O)c2ccc(C(=O)NCc3ccc4c(c3)OCO4)cc21)c1cccc(C)c1`, 84%. Turning to `Cc1ccc(-c2csc(/C(C#N)=C/c3ccccc3Cl)n2)cc1`, the survival is 21% (active). As for `COc1ccc(-c2nc3n(n2)C(c2ccccc2F)C(C(=O)Nc2cccnc2)=C(C)N3)cc1OC` (stereo not drawn), the figure is 81%.

On to `Cc1ccc(C)c(Cn2c(=O)n(CCCCC(=O)NCc3ccccc3Cl)c(=O)c3ccccc32)c1`, for which the survival was 107%.

On to `CCc1ccc(-n2nc3cc(C)c(NC(=O)c4ccccc4C)cc3n2)cc1`, for which the survival was 89%. Consider `CCOc1ccc(C(=O)/C=C/c2cn(CC(O)CN3CCc4ccccc43)c3ccccc23)cc1` (stereo not drawn), for which the survival was 56%.

With `CC(C)OCCCNC(=O)CSc1c2c(nc3ccc(Cl)cc13)CCCC2`, the survival is 71%. As to `CCCCOc1ccc(C2=NC(c3ccncc3)=Nc3ccc(Br)cc3N2)cc1`, the survival was 12% (active). As to `COc1ccc(NC(=O)c2cc(S(=O)(=O)N3CCCCCC3)cn2C)c(OC)c1`, the survival was 80%. Consider `CCOc1ccc(CCNC(=O)C2CC(=O)N(CCc3ccc(OC)c(OC)c3)C2)cc1OCC` (stereo not drawn), for which the survival is 91%.

Turning to `N#Cc1cccc(NC(=O)CCNS(=O)(=O)c2ccc3c(c2)CCN3C(=O)C2CC2)c1`, the survival was 82%. As for `CCCc1cnc2c(c1SCC(=O)N1CCC(C)CC1)c(=O)n(C)c(=O)n2C`, the survival was 96%. In the case of `COc1cc(OC)c(NC(=O)C(NS(=O)(=O)c2cccc3nsnc23)c2ccccc2)cc1Cl` (stereo not drawn), the survival was 60%. As for `Cc1nc2c3ccccc3nc(NNC(=O)CCC(=O)O)n2n1`, the figure is 94%; as for `COc1ccccc1CNS(=O)(=O)c1ccc2c(c1)NC(=O)CC(=O)N2`, 89%; as for `O=C(Nc1ccccc1)N(Cc1cccc(Cl)c1)c1ccccn1`, 37% (active). As for `CC(=O)c1ccc(NC(=O)c2cccc(NC(=O)N3CCSc4ncccc43)c2)cc1`, the figure is 79%; as for `COc1ccc(S(=O)(=O)c2c(O)c(C)cc(NC(=O)c3ccccc3)c2C(C)C)cc1`, 80%; as for `COc1cccc(-c2noc(C3CCCN(S(=O)(=O)c4ccccc4F)C3)n2)c1` (stereo not drawn), 65%.

For `CCN1CCN(c2ccc(NS(=O)(=O)c3c(C)nc4sccn4c3=O)cc2Cl)CC1`, the survival is 108%. With `Cc1ncc(CO)c2c1Oc1nc(-c3ccccc3)nc(SCC(=O)N3CCCCC3)c1C2`, the survival was 85%. As for `CCOc1ccc(-c2cc(NC(=O)c3ccccc3)c(C(=O)OC)s2)cc1`, the figure is 94%; as for `Cc1ccccc1NC(=O)Cn1c(SCC(=O)Nc2ccc(F)cc2)nc2ccccc21`, 95%. As for `Cc1cccc(C(=O)Nc2ccc3oc(-c4cccc5c(Br)cccc45)nc3c2)c1`, the figure is 67%; as for `O=C(CSc1nnnn1C1CCCC1)NCc1cccs1`, 103%. As for `COc1cccc(-c2nnn(CCc3nn[nH]n3)n2)c1`, the figure is 84%. As for `Cc1cc(N2CCCCC2)nc2ccc(NC(=O)c3ccc(F)cc3)cc12`, the survival is 51%. With `CCSc1nnc2n(-c3ccccc3)c(=O)c3c4c(sc3n12)CCCC4` the figure was 95%.

As to `CCC1CN(C(=O)Nc2cc(C)ccc2OC)c2cc(Cl)ccc2O1` (stereo not drawn), the survival is 44% (active). With `COC(=O)c1ccccc1NC(=O)Cn1c(=O)n(-c2cccc(OC)c2)c(=O)c2c(C)c(C(=O)N(C)C)sc21` the figure was 117%; with `COc1ccc(CCC(=O)NC2CC(=O)N(c3cccc(F)c3)C2)cc1` (stereo not drawn), 113%; with `CSc1ncc(Cl)c(C(=O)Nc2ccc(S(=O)(=O)N3CCC(C)CC3)cc2)n1`, 62%.
